Here are results for 29 molecules from PubChem BioAssay (NCI).

What all share (experiment): NCI-60 one-dose screen, 48 h (100 = growth as untreated, 0 = no growth, -100 = all killed)
For assay [1], the system named is NCI-H23 lung. The following applies: 10 µM unless noted.
The test system of assay [2] is NCI-H226 lung. The following applies: 10 µM unless noted.
For assay [3], the system named is NCI-H322M lung. The following applies: 10 µM unless noted.
Assay [4] has as its system HOP-62 NSCLC. The following applies: 10 µM unless noted.
For assay [5], the system named is NCI-H460 lung. The following applies: 10 µM unless noted.
Assay [6] relates to A549/ATCC NSCLC. The following applies: 10 µM unless noted.
For assay [7], the system named is 786-0 renal. The following applies: 10 µM unless noted.
In assay [8] the test system is COLO 205 colon. The following applies: 10 µM unless noted.
Assay [9] relates to HOP-92 NSCLC. The following applies: 10 µM unless noted.
The subject of assay [10] is NCI-H522 lung. The following applies: 10 µM.

Compounds without any hit were thinned out: in the full panel of roughly 83,000, 20% have a hit.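 Values shown are percent growth following 48 h exposure of cells in 96-well plates to a single concentration of compound; below 10 was considered active.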 Unmarked numbers belong to inactive results. Calls of active or inactive are those of the source.

In the case of `CCCc1n(Cc2ccc3ccccc3c2)cc[n+]1Cc1ccc2ccccc2c1`, the growth was -28.2% (active) in [1]; 0.228% (active) in [2]; 23.2% in [3]; 5.82% (active) in assay [4]; 3.26% (active) in assay [5]; 31.6% in [6]. Further, the results for the growth in assay [7] and in assay [8] were 9.55% (active) and -66.9% (active), respectively.
As to `COC(=O)c1cc2c(/C=C3/NC(=S)NC3=O)coc2n1C`, the growth in assay [1] is 103%; in assay [2], 110%; in [3], 87.1%; in assay [4], 89.3%; in assay [9], -38.5% (active); in [6] it was 104%. Moreover, the results for the growth in [7] and in assay [8] were 98.2% and 97.7%, respectively.
`CCCCc1n(Cc2ccc3ccccc3c2)cc[n+]1Cc1ccc2ccccc2c1`: the growth in assay [1] was -23.8% (active); in assay [2], -0.475% (active); in assay [3], 23.3%; in [4] it was -2.71% (active); in [9], -38.2% (active); in assay [6] it was 29.8%. The growth in assay [7] was -18.4% (active); in assay [8], -77.1% (active).
Take `COP(=O)(OC)C(c1ccc(O)cc1)(c1ccc(O)cc1)c1ccc(O)cc1`: the growth in [1] was 114%; in [2], 99.7%; in assay [3], 103%; in assay [4] it was 83.3%; in assay [9] it was 79.3%; in [6] it was 99.9%. In addition, the growth was 82.4% in [7] and 123% in assay [8].
For `CN(C)CCCNc1nn2c(=O)c3ccccc3nc2c2ccccc12`, the growth was 54.1% in assay [1]; 53.4% in assay [2]; 61.9% in [3]; 47.5% in assay [4]; 23.3% in assay [9]; 24% in assay [6]. Also, the growth in assay [7] is 59%; in [8], 37.1%.
For the molecule `N#Cc1ccc(-c2csc(Nc3ccc4nc5n(c(=O)c4c3)CCC5)n2)cc1`, the growth is 105% in [1]; 105% in assay [2]; 104% in assay [3]; 108% in [4]; 101% in assay [5]; 101% in assay [6]. For the same molecule, the growth in assay [7] is 104%; in assay [8] it was 109%.
With `COc1ccc2c(c1)[n+](=O)c(C(=O)/C=C/c1cc(OC)c(OC)c(OC)c1)c(C)n2[O-]`, the growth in assay [1] was 65.9%; in assay [2], 79.1%; in [3], 81.3%; in assay [4], 101%; in [9] it was 63.7%; in assay [6] it was 74.1%. Moreover, the growth was 70.9% in assay [7] and 58.9% in assay [8].
Consider `NC(=NCCCCCCN=C(N)/N=C(\N)Nc1ccc(Cl)cc1)/N=C(\N)Nc1ccc(Cl)cc1`, for which the growth is 8.42% (active) in assay [1]; -9.31% (active) in assay [2]; 19.8% in [3]; -25.3% (active) in [4]; -1.1% (active) in assay [5]; 14% in assay [7]. Further, the growth in assay [8] was -96.4% (active).
As to `N#CSCC1CC(O)(c2ccccc2)C(c2ccccc2)C(c2ccc(Cl)cc2)O1` (stereo unspecified), the growth was -78.6% (active) in [1]; 19.7% in [2]; 52.3% in [3]; 5.71% (active) in assay [4]; -29.6% (active) in assay [9]; -53.7% (active) in assay [6]. For the same molecule, the growth in assay [7] was -74.3% (active); in assay [8], -98.3% (active).
In the case of `O=C(COc1cccc(/C=C2\Oc3ccc4ccccc4c3C2=O)c1)c1ccc(Cl)cc1`, the growth in assay [1] is 28.3%; in assay [2] it was 91.9%; in [3] it was 108%; in assay [4], 101%; in assay [9] it was 81.9%; in [10], 38%. The growth in assay [7] was 105%; in [8], 102%.
As for `COc1ccc(C(=O)/C=C/c2cccc(Nc3ccnc4cc(Cl)ccc34)c2)cc1`, the growth in [1] is 43.2%; in assay [2], 54.3%; in assay [3] it was 49.6%; in assay [4], 18.8%; in assay [9] it was 29.1%; in assay [6] it was 29.4%. The growth in [7] is -35.4% (active); in assay [8], 45.1%.
Turning to `CCCCCc1c(C)[nH]c(/C=C2\N=C(c3ccc[nH]3)C=C2Oc2ccccc2)c1C`, the growth in [1] is -80.2% [100 µM] (active); in assay [2] it was -38.2% [100 µM] (active); in [3] it was -49.8% [100 µM] (active); in assay [4], -46.4% [100 µM] (active); in assay [9], -41.3% [100 µM] (active); in assay [6], -81.6% [100 µM] (active). For the same molecule, the figures for the growth in assay [7] and in assay [8] were -76.3% [100 µM] (active) and -53.9% [100 µM] (active), respectively.
Turning to `[N-]=[N+]=NCc1cccc(/C(O)=C/C(=O)C(=O)O)c1`, the growth is 85.4% in assay [1]; 86.1% in [2]; 93.8% in assay [3]; 94.5% in assay [4]; 92.7% in [9]; 93.6% in [6]. Further, the figures for the growth in assay [7] and in assay [8] were 97.3% and 99.6%, respectively.
Turning to `O=C(O)CNC(=O)C1(N2C(=O)c3ccccc3C2=O)CCCC1`, the growth was 101% in [1]; 96.7% in assay [2]; 106% in [3]; 110% in assay [4]; 124% in assay [9]; 99% in assay [6]. Also, the growth is 94.1% in [7] and 112% in assay [8].
Turning to `O=C(CN1CCN(c2ccc(Cl)cc2)CC1)N1CCN(c2nnc(-c3ccc(Cl)cc3)c(-c3ccc(Cl)cc3)n2)CC1`, the growth is 85% in [1]; 62% in [2]; 77.9% in assay [3]; 103% in assay [4]; 75.3% in assay [5]; 15% in [6]. The growth in assay [7] is 80.6%; in assay [8] it was 90.8%.
On to `Nc1nc(Nc2ccccc2SSc2ccccc2Nc2nc(N)nc(C(Cl)(Cl)Cl)n2)nc(C(Cl)(Cl)Cl)n1`, for which the growth was 54% in assay [1]; 64.6% in assay [2]; 75.3% in assay [3]; -34% (active) in assay [4]; 131% in assay [9]; -42.5% (active) in assay [6]. In addition, the growth in assay [7] was 70%; in assay [8], 114%.
For the molecule `COc1cccc(/C=C2\Cc3ccccc3C2=O)c1`, the growth in assay [1] is 106%; in assay [2], 107%; in assay [3], 110%; in assay [4], 96.4%; in [9], 85.7%; in assay [6], 87%. The growth in assay [7] is 101%; in assay [8], 115%.
Take `O=C1CNc2cc(Cl)ccc2N1`: the growth in assay [1] was 96.7%; in [2] it was 103%; in assay [3], 106%; in assay [4] it was 99.2%; in [5], 109%; in assay [6] it was 113%. Besides, the growth in assay [7] was 109%; in assay [8] it was 106%.
Consider `CC(=O)O[C@H]1CC[C@@]2(C)C(=CC[C@@H]3[C@@H]2CC[C@]2(C)C(c4cccnc4)=CC[C@@H]32)C1`, for which the growth in [1] is 66.6%; in assay [2] it was 64.1%; in assay [3] it was 95.6%; in [4], 75.7%; in [9] it was 79.4%; in assay [10], 38.3%. The growth in assay [7] is 13.6%; in assay [8] it was 81.8%.
For the molecule `C#C[C@]1(O)CCC2C3CCc4cc(O)ccc4C3CC[C@@]21C` (stereo partly specified), the growth in assay [1] was 62.4%; in [2], 81.3%; in assay [3], 81.4%; in assay [4], 35.4%; in assay [9], 75.3%; in [10] it was 10.6%. Further, the growth in assay [7] was 44.3%; in assay [8], 41.1%.
In the case of `CC(=O)/C(=C/c1ccc(Cl)cc1)C(=O)c1ccccc1`, the growth in [1] is 88.6%; in [2], 107%; in assay [3], 101%; in assay [4], 95.5%; in [9] it was 62.5%; in [6], 94.8%. The growth was 93.9% in [7] and 111% in [8].
Consider `CN(C)CCC(=O)Nc1ccc(-n2cc(-c3cccc(NC(=S)Nc4cccc(-c5cn(-c6ccc(NC(=O)CCN(C)C)cc6)nn5)c4)c3)nn2)cc1`, for which the growth is 89.1% in assay [1]; 135% in assay [2]; 92.4% in [3]; 105% in assay [4]; 95.6% in assay [5]; 88.6% in assay [6]. Besides, the growth is 101% in assay [7] and 99.4% in assay [8].
Consider `COc1cc(/C=C/C(=O)c2c(C)n([O-])c3ccc(Cl)cc3[n+]2=O)cc(OC)c1OC`, for which the growth in [1] is 81.7%; in assay [2], 80.7%; in assay [3] it was 90.5%; in assay [4], 110%; in assay [5] it was 64.3%; in assay [6], 71.7%. In addition, the growth in assay [7] was 94.4%; in [8] it was 86.8%.
As for `CCc1nn2c(-c3ccc(Cl)cc3C)c(-c3cc(OC)c(OC)c(OC)c3)nc2s1`, the growth in [1] is 88.9%; in assay [2] it was 87%; in assay [3] it was 69.7%; in [4], 84.7%; in assay [5], 84.8%; in assay [6], 82.7%. The growth is 72.9% in assay [7] and 81.2% in [8].
On to `COP(=O)(OC)C(c1ccccc1)(c1ccccc1)c1ccccc1`, for which the growth is 104% in assay [1]; 83.8% in assay [2]; 95.4% in [3]; 93.8% in [4]; 108% in assay [5]; 74.5% in assay [6]. The growth in assay [7] was 93.3%; in assay [8], 103%.
Turning to `CCCCOP(=O)(OCCCC)C(C(=O)OCC)C(CC(=O)OCC)C(=O)OCC` (stereo unspecified), the growth in [1] was 134%; in [2], 99.1%; in assay [3], 107%; in assay [4], 104%; in assay [9], 48.4%; in assay [6], 103%. Besides, the values for the growth in assay [7] and in assay [8] were 106% and 107%, respectively.
With `O=c1ccn(C2CC=C(CO)O2)c(=O)[nH]1` (stereo unspecified), the growth in assay [1] is 91.9%; in assay [2], 95.7%; in assay [3] it was 95.9%; in assay [4], 102%; in assay [9], 38.1%; in assay [6] it was 106%. For the same molecule, the figures for the growth in [7] and in assay [8] were 93.4% and 106%, respectively.
Take `Cc1sc2nc(N3CCCCC3)[nH]c(=O)c2c1C`: the growth was 95.8% in assay [1]; 88% in assay [2]; 102% in assay [3]; 93.3% in [4]; 101% in assay [5]; 83.2% in assay [6]. For the same molecule, the growth in [7] is 94.1%; in [8] it was 100%.
For the molecule `CCCCCN1C(=O)CCC1=O`, the growth is 110% in assay [1]; 101% in [2]; 110% in [3]; 120% in assay [5]; 79.3% in assay [9]; 99% in [6]. In addition, the growth in assay [7] is 111%; in [8], 99.4%.
